The source of these data is PubChem BioAssay (Tox21).

Structures are written as SMILES. Inconclusive results are not listed. Entries that show only a call come without a potency. Calls of active or inactive are those of the source. The call rests on the fitted dose curve.
Potency means the concentration at half of the fitted maximal effect.

The nature of the test: qHTS assay to identify small molecule agonists of H2AX - cell viability counter screen (AID 1224847). Further: nearly all actives have a fitted effect of over 30% in size. On activity change, negative = cytotoxicity: top concentration of the series differs between compounds. Conditions: CHO-K1 viability, CellTiter-Glo luminescence, 3 h; series mostly up to 154 µM. An excerpt:
National Center for Advancing Translational Sciences [NCATS]
NIH Chemical Genomics Center [NCGC]
U.S. Environmental Protection Agency [EPA]
National Institutes of Environmental Health Sciences [NIEHS]
National Toxicology Program [NTP]
U.S. Food and Drug Administration [FDA]
HTRF phospho-H2AX (Ser139) assay (Cisbio Bioassays, US) enables the quantitative detection of the histone variant H2AX when phosphorylated on serine 139. When double-stranded DNA breaks, either by ionizing radiation or endogenous physiological processes, H2AX becomes phosphorylated at Ser139. This phospho-Ser139 serves as a sensitive biomarker for the detection of such breaks, localizing the site of DNA repair. So, HTRF phospho-H2AX Ser139 is a pertinent assay to study genome stability, the cell cycle, DNA repair, and it serves as a biomarker for cancer, and to understand aging. Wild type CHO-K1 cells were used to identify the inducers of Phospho-H2AX Ser 139 from the Tox21 compound collections. Also cytotoxicity of the Tox21 10K compound library against the CHO-K1 cell line was tested by measuring the cell viability using CellTiter-Glo assay (Promega, Madison, WI).
Tox21 Assay Protocol Summary:
The CHO-K1 cells suspended in culture medium containing 10% FBS were dispensed at 1000 cells/ 3 ul/well in 1536-well white wall/solid bottom plates (Greiner Bio-One North America, NC) using a Multidrop Combi (Thermo Fisher Scientific Inc., Waltham, MA). After the assay plates were incubated at 37C overnight, 23 nl of compounds at 15 concentrations (from 5-48 columns) or positive control (from 1 to 4 columns) were transferred to the assay plates using a Pintool station (Wako, San Diego, CA) into each well resulting in a final DMSO concentration of 0.76%. After 3hr incubation at 37C, 3 uL/well CellTiter-Glo luminescent cell viability reagent (Promega Corporation, Madison, WI) was added using a Flying Reagent Dispenser (FRD) (Aurora Discovery, CA). After incubation at room temperature for 30 min, the luminescence intensity was read using a ViewLux plate reader (PerkinElmer, Waltham, MA).
In general terms: qHTS replaces the single test concentration by a dilution series.
On to `C(=C(c1ccccc1)c1ccccc1)c1ccccc1`, for which the Potency is 80 µM (active).
Take `CC1(C)SC(C)(C)SC(C)(C)S1`: the Potency result is “inactive”.
Regarding `FC(F)(F)C(F)(F)C(F)(F)C(F)(F)C(F)(F)C(F)(F)C(F)(F)C(F)(F)C(F)(F)C(F)(F)F`, the activity change, negative = cytotoxicity is 0.329% [at 14 µM] (inactive).
As to `Cc1c(F)cc2c(=O)c(C(=O)O)cn3c2c1CCC3C` (stereo not given), the Potency entry was “inactive”.
For `CC(=O)OC(C)(C)C`, the Potency result is “inactive”.
For `O=S(=O)(O)c1ccccc1O`, the Potency entry was “inactive”.
Turning to `O=C(O)/C=C/c1ccc(Cn2ccnc2)cc1`, the Potency result was “inactive”.
Take `O=C(CCOCCOCCOCCOCCC(=O)Nc1c(I)cc(I)c(C(=O)O)c1I)Nc1c(I)cc(I)c(C(=O)O)c1I`: the Potency entry is “inactive”.
On the same count and under the same terms, the value for `Nc1[nH]c(=O)ncc1F` was “inactive”.
As for `CCCc1ccccc1O`, the Potency entry was “inactive”.
Take `CCN1CCN(c2cc3c(cc2F)c(=O)c(C(=O)O)cn3C2CC2)CC1`: the Potency result was “inactive”.
With `CCCCCCC(CCCCCCCCCCC(=O)OCC(COC(C)=O)OC(C)=O)OC(C)=O` (stereo not given), the Potency entry is “inactive”.
As to `COc1cc(CCC(C)=O)ccc1O`, the Potency result is “inactive”.
Take `Nc1ccc2cc(S(=O)(=O)O)ccc2c1`: the Potency entry is “inactive”.
On to `C[C@H]1O[C@@H](n2cc(F)c(=O)[nH]c2=O)[C@H](O)[C@@H]1O`, for which the Potency result was “inactive”.
For the compound `CCCCOCC(C)OCC(C)O` (stereo not given), the Potency result was “inactive”.
`Cn1cnc2c(=O)[nH]c(N)nc21`: the Potency entry is “inactive”.
On to `CC(=O)c1ccc(C)cc1`, for which the Potency entry was “inactive”.
As to `Cc1onc(-c2ccccc2)c1-c1ccc(S(N)(=O)=O)cc1`, the Potency entry is “inactive”.
For the compound `C=C(C)C1CC=C(C)C(O)C1` (stereo not given), the Potency entry is “inactive”.
Regarding `CC(C)CCCC(C)NCCC(C)C` (stereo not given), the Potency entry was “inactive”.
Still for that read-out and setting: the value for `CCCCCCCCCCCCCCCCCCOCC(O)CO` (stereo not given) was “inactive”.
Regarding `C#CC(C)(O)CC(C)C` (stereo not given), the Potency result was “inactive”.
`NC1CCN(c2cccc(Cl)n2)CC1`: the Potency entry was “inactive”.
For `CNC(=O)c1c(I)c(NC(=O)CCCCC(=O)Nc2c(I)c(C(=O)O)c(I)c(C(=O)NC)c2I)c(I)c(C(=O)O)c1I`, the Potency result is “inactive”.
Same read-out and setting: the value for `N#CCc1ccccc1[N+](=O)[O-]` was “inactive”; that for `O=[N+]([O-])c1ccc(Oc2ccc([N+](=O)[O-])cc2)cc1` was “inactive”; that for `Nc1cc(N)cc(C(=O)O)c1` was “inactive”.
On the same count and under the same terms, the value for `CC(C)CCOC(=O)CC(C)C` was “inactive”; that for `Oc1cc(O)c2c(c1)O[C@H](c1ccc(O)c(O)c1)[C@H](O)C2` was “inactive”; that for `OC/C=C/c1ccccc1` was “inactive”.
As to `COC[C@H](c1ccc(C(F)(F)F)cc1)N1CCN(C2(C)CCN(C(=O)c3c(C)ncnc3C)CC2)C[C@H]1C`, the Potency result was “inactive”.
The same measure, in the same setting: the value for `CCCCC1CCCCC(=O)O1` (stereo not given) was “inactive”; that for `COC(=O)c1ccc(C(=O)OC)c(C(=O)OC)c1` was “inactive”.
`CC(C)(O)Cc1ccccc1`: the Potency result is “inactive”.
As to `C=C(C)C(=O)OCCCCCCCCCCCCCCCCCC`, the activity change, negative = cytotoxicity is 1.51% [at 31.6 µM] (inactive).
For `COc1cccc(Br)c1`, the Potency result is “inactive”.
The same measure, in the same setting: the value for `O=C1C(CCS(=O)c2ccccc2)C(=O)N(c2ccccc2)N1c1ccccc1` (stereo not given) was “inactive”; that for `CCCOCC(C)OCC(C)O` (stereo not given) was “inactive”; that for `CCN1CCCC1CNC(=O)c1cc(S(N)(=O)=O)ccc1OC` (stereo not given) was “inactive”.
